In PubChem BioAssay:
The source made the active and inactive calls.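 Rule for the calls, unless noted: active = compounds whose cell count with miR-34 switched on is under 0.7 times the count with it off; inactive = the rest.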

How the values were obtained:
[1] = viability loss with induced miR-34 in A549 – imaging, A549 dox-inducible miR-34, nuclei and caspase counts, primary screen (AID 1347080); settings: A549 miR-34 inducible, Hoechst nuclei count, 48 h
[2] = MELAS cybrid and Rieske KO viability enhancers – cell-based, MELAS cybrids, Rieske KO mouse fibroblasts, CellTiter-Glo, primary screen (AID 1508586;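 active = mean z-score across replicates of 1.96 or higher in either the MELAS or the Rieske mutant cell line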;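 note: z relative to plate mean and SD of compound and empty wells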); settings: low glucose
[3] = stronger effect = lower value, cell number ratio, induced over uninduced
[4] = measured here: relative caspase fold change +Dox/-Dox
[5] = measured here: total cells with miR-34 induction, stronger effect = lower value
[6] = measured here: total cells without miR-34 induction
[7] = MELAS cybrid survival, CellTiter-Glo 48 h, stronger effect = higher value
[8] = Rieske KO mouse fibroblast survival, CellTiter-Glo 72 h
Note: test concentration not given here.

SMILES	fold change [1, 3]	fold change [1, 4]	cell count [1, 5]	cell count [1, 6]	z-score [2, 7]	z-score [2, 8]
CN1CCCC1CCO[C@](C)(c1ccccc1)c1ccc(Cl)cc1 (some centres undefined)	0.919 (inactive)	1.18	7530	8200	-0.384 (inactive)	0.111
C=CCNC1=C2CC(C)CC(OC)C(O)C(C)C=C(C)C(OC(N)=O)C(OC)C=CC=C(C)C(=O)NC(=CC1=O)C2=O (centres undefined)	1.02 (inactive)	1.05	1870	1820	1.58 (inactive)	-0.477
CC(=O)OCC(=O)[C@]12OC(C)(C)OC1C[C@H]1[C@@H]3CC(F)C4=CC(=O)C=C[C@]4(C)[C@]3(F)C(O)C[C@@]12C (some centres undefined)	0.819 (inactive)	1.14	5400	6590	-0.325 (inactive)	-0.647
CC(C)(C(=O)NCC(F)(F)C(F)(F)F)C(=O)NC1C(=O)Nc2ccccc2-c2ccccc21 (centres undefined)	0.97 (inactive)	0.87	7630	7860	-0.378 (inactive)	0.321
CC(C)Oc1ccc(C(=O)NC(CNC(=O)CN(C)C)Cc2ccc(-c3cn4cccc(C(C)O)c4n3)cc2)cc1Cl (centres undefined)	1 (inactive)	0.389	1600	1590	1.36 (inactive)	-2.78
COC(=O)NC(C(=O)N1CCCC1c1ncc(-c2ccc(-c3ccc(-c4cnc(C5CCCN5C(=O)C(NC(=O)OC)C(C)C)[nH]4)cc3)cc2)[nH]1)C(C)C (centres undefined)	0.912 (inactive)	0.711	6220	6830	1.19 (inactive)	0.581
OCC1OC(Oc2ccc(O)cc2)C(O)C(O)C1O (centres undefined)	0.859 (inactive)	1.01	7730	9000	-0.228 (inactive)	0.468
CC(=CC(=O)OCCCCCCCCC(=O)O)CC1OC[C@H](CC2O[C@H]2C(C)C(C)O)C(O)C1O (some centres undefined)	0.939 (inactive)	0.638	8270	8800	0.679	5.51
CC(=O)c1cc([N+](=O)[O-])c(Sc2cccc(Cl)c2Cl)s1	0.882 (inactive)	0.345	7980	9050	-0.31 (inactive)	0.849
CC(C)c1ccc(NC(=O)Cn2cnc3c2c(=O)n(C)c(=O)n3C)cc1	0.933 (inactive)	1.42	7540	8090	0.298 (inactive)	-0.444
Cc1cc2c(F)c(Oc3ncnn4cc(OCC(C)O)c(C)c34)ccc2[nH]1 (centres undefined)	1.07 (inactive)	0.907	4250	3990	-0.638 (inactive)	0.759
Cc1cc(Nc2cc(N3CCN(C)CC3)nc(C=Cc3ccccc3)n2)n[nH]1	1.29 (inactive)	1.19	1120	872	1.43 (inactive)	-2.06
CC1(C)CCC(c2ccc(Cl)cc2)=C(CN2CCN(c3ccc(C(=O)NS(=O)(=O)c4ccc(NC(CCN5CCOCC5)CSc5ccccc5)c(S(=O)(=O)C(F)(F)F)c4)cc3)CC2)C1 (centres undefined)	1.03 (inactive)	0.848	4260	4140	0.179 (inactive)	-2.71
C=C1C[C@@]2(O)O[C@@]3(CC2C(C)C)C(C)CC[C@@H]13 (some centres undefined)	0.988 (inactive)	0.924	9960	10100	-0.407 (inactive)	0.387
CN1[C@@H]2CC[C@@H]1CC(OC(=O)C(O)c1ccccc1)C2 (some centres undefined)	0.924 (inactive)	0.78	8330	9020	-0.279 (inactive)	-0.173
CCCCc1ncc(C=C(Cc2cccs2)C(=O)O)n1Cc1ccc(C(=O)O)cc1	0.858 (inactive)	0.882	8440	9840	-0.00421 (inactive)	-0.115
CCc1cc2c(cc1CC)CC(NCC(O)c1ccc(O)c3[nH]c(=O)ccc13)C2 (centres undefined)	1.01 (inactive)	0.491	7460	7410	-0.199 (inactive)	-0.118
COc1cccc2c1C(=O)c1c(O)c3c(c(O)c1C2=O)C[C@@](O)(C(=O)CO)C[C@@H]3OC1CC(N)C(OC2CCCCO2)C(C)O1 (some centres undefined)	1.07 (inactive)	1.21	1240	1150	3.19 (active)	-0.724
CCOC(=O)C1=C(N)Oc2ccc(Br)cc2[C@H]1C(C#N)C(=O)OCC (some centres undefined)	0.989 (inactive)	0.887	5900	5960	-0.334 (inactive)	0.811
O=C(NC1CCN(CCCCC2(C(=O)NCC(F)(F)F)c3ccccc3-c3ccccc32)CC1)c1ccccc1-c1ccc(C(F)(F)F)cc1	1.05 (inactive)	0.667	3960	3780	-0.492 (inactive)	-0.827
CCNC(=O)C1OC(n2cnc3c(N)nc(NCCc4ccc(CCC(=O)O)cc4)nc32)C(O)C1O (centres undefined)	1.01 (inactive)	0.733	7450	7360	0.177 (inactive)	-0.329
O=c1[nH]c(=O)n(C2CC(O)C(CO)O2)cc1C(F)(F)F (centres undefined)	1.15 (inactive)	0.574	1670	1450	-0.198 (inactive)	-0.513
CC1(C)C(OC2OC(C(=O)O)C(O)C(O)C2OC2OC(C(=O)O)C(O)C(O)C2O)CC[C@@]2(C)[C@H]1CC[C@]1(C)[C@H]2C(=O)C=C2[C@H]3C[C@@](C)(C(=O)O)CC[C@]3(C)CC[C@]21C (some centres undefined)	0.916 (inactive)	0.946	8230	8990	-0.0747 (inactive)	-0.803
CCOC(=O)C(CCc1ccccc1)NC(C)C(=O)N1Cc2ccccc2CC1C(=O)O (centres undefined)	0.963 (inactive)	1.71	8090	8400	0.0216 (inactive)	-0.419
CC(C)NCC(C(=O)N1CCN(c2ncnc3c2C(C)CC3O)CC1)c1ccc(Cl)cc1 (centres undefined)	1.1 (inactive)	0.724	7580	6900	-0.408 (inactive)	0.0437
O=C(C=Cc1ccc(O)cc1)c1ccc(O)cc1O	0.99 (inactive)	0.784	8890	8980	-0.337 (inactive)	0.414
CC(=O)OC1C[C@@H]2CC[C@@H]3[C@@H](CC[C@]4(C)C(OC(C)=O)C([N+]5(C)CCCCC5)C[C@@H]34)[C@@]2(C)CC1N1CCCCC1 (some centres undefined)	0.894 (inactive)	1.12	8090	9050	-0.47 (inactive)	-0.53
CCOC(=O)C(CCc1ccccc1)NC1CCCN2CCCC(C(=O)O)N2C1=O (centres undefined)	0.927 (inactive)	0.673	7550	8150	-0.275 (inactive)	-0.0266
COc1ccc(CC2c3cc(OC)c(OC)cc3CC[N@+]2(C)CCC(=O)OCCCCCOC(=O)CC[N@@+]2(C)CCc3cc(OC)c(OC)cc3C2Cc2ccc(OC)c(OC)c2)cc1OC (some centres undefined)	0.844 (inactive)	1.36	7940	9400	-0.391 (inactive)	0.533
